Results published in PubChem BioAssay (NCATS).
Records with an inconclusive call do not appear. The source made the active and inactive calls. Unless noted, calls come from the whole dose curve; as a rule, active = well fitted curve in either direction with a large enough effect (not every such curve was filed as active); inconclusive = small, poorly fitted or top-dose-only effect, or another doubt; inactive = flat fitted curve, though single readings scatter.

Key:
[1] = biological target: Lysosomal acid glucosylceramidase (Homo sapiens) (UniProt P04062); assay: Glucocerebrosidase-p2 (AID 348; in the data active = potency below about 10 µM; note: potency is the fitted concentration of half-maximal effect); details: purified GBA, blue fluorogenic substrate, 40 min
Method in brief: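 Compounds titrated from 0.6 nM upwards against 0.2 nM enzyme in pH 5.9 citric acid/KH2PO4, taurocholate, tween-20; blue fluorogenic substrate 80 uM, 40 min room temperature, stopped and read Ex 365/Em 440 for AC50.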

[2] = AP1 Signaling Pathway (AID 357); details: ME-180 AP-1-bla reporter, EGF-induced, beta-lactamase ratio, 5 h; at 7.69 µM (top of the series) unless noted;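 note: ME-180 reporter cells stimulated with EGF at its EC50 level; % is set by controls: 0 for no effect and ±100 for the full control effect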
Method in brief: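 Cells are seeded overnight, exposed to compound titrations and an EC50 level of EGF for 5 hours at 37 °C, then loaded with CCF4 dye for 2.5 hours. Beta-lactamase activity under the AP-1 element is read as a blue/green ratio.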

[3] = biological target: Cytochrome P450 1A2 (Homo sapiens) (UniProt P05177); assay: p450-cyp1a2 (AID 410; calls by dose curve; note: potency is the fitted concentration of half-maximal effect;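 for activity change, negative = inhibition: -100% = full effect of reference inhibitor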); details: recombinant CYP1A2, luciferin-ME demethylation, luminescence; series mostly up to 11.4 µM
Method in brief: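 Human CYP1A2 (20nM) demethylated Luciferin-ME at its Km (100uM) in 100mM KPO4. After 10 min compound preincubation, NADPH regeneration ran the reaction 60 min at room temperature. Luciferin was read by luminescence, normalized to 57 uM furafylline.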

[4] = Stat Signaling Pathway (AID 446); details: ME-180 SIE beta-lactamase reporter, IL-6 stimulated, 5 h; at 7.69 µM (top of the series) unless noted;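 note: ME-180 cervical cancer cells given 40 pM IL-6 alongside compound; SIE-controlled beta-lactamase reporter measured as 460/530 nm FRET emission ratio; % is set by controls: 0 for no effect and ±100 for the full control effect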
Method in brief: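 ME-180 SIE-bla cells; overnight plating; cpd + IL-6 40 pM, 5 h, 37 C; LiveBLAzer 2.5 h RT; 460/530 nm emission ratio. Normalized to 300 pM IL-6 and 125 nM JAK inhibitor controls.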

[5] = biological target: Glucocorticoid receptor (Homo sapiens) (UniProt P04150); assay: GR-GFP Redistribution (AID 450;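 active = compounds whose dose series gives a full or clear partial fitted curve of increased nuclear translocation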; note: potency is the fitted concentration of half-maximal effect); details: U2OS GR-GFP nuclear translocation, laser cytometry, 2 h
[6] = biological target: Glucocorticoid receptor (Homo sapiens) (UniProt P04150); assay: GR-EFC Redistribution (AID 451; calls by dose curve; note: potency is the fitted concentration of half-maximal effect); details: CHO-K1 GR-EFC translocation, beta-gal luminescence, 2 h
Method in brief: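 Translocation of GR-ED fusion to nuclear EA restores b-gal, read by luminescence after 1 h room-temperature detection. Engineered CHO-K1 biosensor cells, 1,000/well, exposed 2 h at 37 C to titrations up to 46 uM final.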

[7] = biological target: Mitogen-activated protein kinase 10 (Mus musculus) (UniProt Q61831); assay: JNK3 AlphaScreen Assay (AID 530); details: JNK3 lysate, c-Jun phosphorylation; series mostly up to 11.4 µM;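 note: kinase came from lysate of stimulated human HepG2 cells; signal reports phosphorylation of biotinylated GST-cJun 1-79 at Ser73 with 10 µM ATP; % is set by controls: 0 for no effect and ±100 for the full control effect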
Method in brief: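 Room-temperature AlphaScreen kinase assay; pre-activated HepG2 lysate as JNK3 source, biotin-GST-cJun(1-79) substrate, 10 uM ATP, compound 15 min preincubation.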

[8] = biological target: 3',5'-cyclic-AMP phosphodiesterase 4B (Homo sapiens) (UniProt Q07343); assay: qHTS Assay for Inhibitors of PDE-IV (AID 607; active = well fitted activation curve with a large enough effect in the main read-out, with a control signal flat, not every such curve was filed as active; note: % of control where 0% means no effect); details: HEK293 ACTOne CNG channel cells, membrane potential fluorescence; series mostly up to 22.9 µM
Method in brief: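 ACTOne HEK293 cells carry a modified cAMP-gated CNG channel and express endogenous PDE4; plated 1000 cells/well, compounds up to 22.9 uM final. Membrane-potential dye fluorescence (ex 535/em 590) was read; parental cells received 10 uM forskolin + 100 uM RO 20-1724.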

[9] = NFAT Signaling Pathway (AID 444); details: Jurkat NFAT-bla M1, carbachol, beta-lactamase ratio, 5 h; at 7.69 µM (top of the series) unless noted;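 note: carbachol stimulus at about its EC50 of 1 µM final; % is set by controls: 0 for no effect and ±100 for the full control effect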
Method in brief: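 Read-out: CCF4 FRET ratio (460 nm/530 nm) after 1 h RT dye loading, used for %activity and AC50 from titration series. Cells: Jurkat NFAT-β-lactamase/M1 line, treated with compound plus 1 uM carbachol for 5 h, 37 °C.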

[10] = biological target: Cytochrome P450 3A4 (Homo sapiens) (UniProt P08684); assay: qHTS Assay for Activators of Cytochrome P450 3A4 (AID 885; active = well fitted curve in the direction sought with a large enough effect; an effect the other way counts as inactive or inconclusive; note: nearly all actives have a fitted effect of over 65% in size); details: recombinant CYP3A4, Luciferin-PPXE luminescence, 60 min; series mostly up to 11.4 µM
Method in brief: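 20nM CYP3A4 + 25uM Luciferin-PPXE (=KM), 200mM KPO4; cpd 10 min RT; NADPH regen, 60 min RT; stop w/ detection buffer, 20 min; luminescence. Normalized to 57 uM ketoconazole.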

[11] = biological target: Cytochrome P450 2D6 (Homo sapiens) (UniProt P10635); assay: qHTS Assay for Inhibitors and Substrates of Cytochrome P450 2D6 (AID 891; active = well fitted curve in the direction sought with a large enough effect; an effect the other way counts as inactive or inconclusive; note: nearly all actives have a fitted effect of over 60% in size; note: potency is the fitted concentration of half-maximal effect); details: recombinant CYP2D6, luciferin-ME EGE luminescence; series mostly up to 11.4 µM
Method in brief: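 Human CYP2D6 (5 nM) with 30 uM Luciferin-ME EGE (at Km) in 100 mM KPO4, compound preincubated 10 min, then NADPH regeneration system for 60 min at room temperature. Luciferin read by luminescence; normalized to 1.43 uM quinidine.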

[12] = biological target: ATP-dependent 6-phosphofructokinase (Trypanosoma brucei brucei) (UniProt O15648); assay: qHTS Assay to Find Inhibitors of T. brucei phosphofructokinase: hit validation (AID 492961; active = well fitted curve in the direction sought with a large enough effect; an effect the other way counts as inactive or inconclusive); details: T. brucei PFK, ADP-Glo luminescence; series mostly up to 51.4 µM
Method in brief: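 ADP-Glo luminescence read-out of ADP formed by 1.25 nM PFK from 0.1 mM ATP and 0.5 mM F6P (TEA pH 8.0, 45 min, RT). Compounds titrated; activity normalized to no-enzyme and full-enzyme controls.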

[13] = qHTS profiling for inhibitors of Plasmodium falciparum proliferation (AID 504749; active = well fitted curve in the direction sought with a large enough effect; an effect the other way counts as inactive or inconclusive;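 note: 0% = DMSO vehicle and full inhibition = artemisinin control; nearly all actives have a fitted effect of over 60% in size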); details: P. falciparum in erythrocytes, SYBR Green DNA, 72 h, at 28.7 µM (top of the series)
Method in brief: (§1)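 Three-day growth assay of blood-stage parasites in erythrocytes (0.3% parasitemia, 2.5% hematocrit) at 37 C, 5% CO2, quantified by SYBR Green DNA staining after overnight detergent lysis.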

AS120 = assay: as above; details: P. falciparum in erythrocytes, SYBR Green DNA, 72 h; series mostly up to 28.7 µM
Method in brief: as §1

CP203 = assay: as above; details: P. falciparum in erythrocytes, SYBR Green DNA, 72 h; series mostly up to 28.7 µM
Method in brief: as §1

DFO2036 = assay: as above; details: P. falciparum in erythrocytes, SYBR Green DNA, 72 h; series mostly up to 28.7 µM
Method in brief: as §1

W2 = assay: as above; details: P. falciparum in erythrocytes, SYBR Green DNA, 72 h; series mostly up to 28.7 µM
Method in brief: as §1

[14] = biological target: Cytochrome P450 2C9 (Homo sapiens) (UniProt P11712); assay: qHTS Assay for Inhibitors and Substrates of Cytochrome P450 2C9 (AID 883; active = well fitted curve in the direction sought with a large enough effect; an effect the other way counts as inactive or inconclusive; note: nearly all actives have a fitted effect of over 60% in size; note: potency is the fitted concentration of half-maximal effect); details: recombinant CYP2C9, luciferin-H luminescence, 60 min; series mostly up to 11.4 µM
Method in brief: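 Luminescent read-out of deoxyluciferin hydroxylation, normalized to 57uM sulphaphenazole (AC100). Reaction: 10nM enzyme, 100uM Luciferin-H (equal to KM), 25mM KPO4, 10 min compound preincubation, then 60 min with NADPH regeneration, both at 37C.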

[15] = biological target: Cytochrome P450 2C19 (Homo sapiens) (UniProt P33261); assay: qHTS Assay for Inhibitors and Substrates of Cytochrome P450 2C19 (AID 899; active = well fitted curve in the direction sought with a large enough effect; an effect the other way counts as inactive or inconclusive; note: nearly all actives have a fitted effect of over 60% in size; note: potency is the fitted concentration of half-maximal effect); details: recombinant CYP2C19, luciferin-H EGE luminescence; series mostly up to 11.4 µM
Method in brief: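 Luminescence readout of luciferin formed from 10uM Luciferin-H EGE (KM level) by 5 nM CYP2C19 in 50mM KPO4. 60 min NADPH-driven reaction at 37C after 10 min compound preincubation; data scaled to 57uM ketoconazole inhibition.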

Sequence of Glucocorticoid receptor (Homo sapiens) (P04150 whole entry, looked up, the tested form may be a part): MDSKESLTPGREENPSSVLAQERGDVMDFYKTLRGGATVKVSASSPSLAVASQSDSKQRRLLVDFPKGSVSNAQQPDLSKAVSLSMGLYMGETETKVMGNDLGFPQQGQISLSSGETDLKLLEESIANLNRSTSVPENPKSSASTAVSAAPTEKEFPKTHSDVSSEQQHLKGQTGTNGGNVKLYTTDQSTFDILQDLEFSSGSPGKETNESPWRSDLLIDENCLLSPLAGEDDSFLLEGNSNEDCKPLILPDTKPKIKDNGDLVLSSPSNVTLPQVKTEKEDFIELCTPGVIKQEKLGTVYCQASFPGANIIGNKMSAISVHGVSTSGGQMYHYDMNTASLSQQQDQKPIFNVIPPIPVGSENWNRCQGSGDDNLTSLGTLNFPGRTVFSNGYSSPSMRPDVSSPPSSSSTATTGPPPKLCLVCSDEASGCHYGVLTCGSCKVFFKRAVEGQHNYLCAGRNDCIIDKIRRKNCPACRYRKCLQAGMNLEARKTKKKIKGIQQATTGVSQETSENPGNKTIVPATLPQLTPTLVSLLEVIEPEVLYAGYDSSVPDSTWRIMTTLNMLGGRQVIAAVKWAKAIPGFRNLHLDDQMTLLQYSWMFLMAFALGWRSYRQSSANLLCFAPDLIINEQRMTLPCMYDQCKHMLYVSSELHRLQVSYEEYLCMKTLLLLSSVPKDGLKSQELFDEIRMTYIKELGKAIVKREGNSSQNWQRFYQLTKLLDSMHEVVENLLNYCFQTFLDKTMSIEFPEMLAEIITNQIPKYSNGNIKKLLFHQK
Sequence of Cytochrome P450 3A4 (Homo sapiens) (P08684 whole entry, looked up): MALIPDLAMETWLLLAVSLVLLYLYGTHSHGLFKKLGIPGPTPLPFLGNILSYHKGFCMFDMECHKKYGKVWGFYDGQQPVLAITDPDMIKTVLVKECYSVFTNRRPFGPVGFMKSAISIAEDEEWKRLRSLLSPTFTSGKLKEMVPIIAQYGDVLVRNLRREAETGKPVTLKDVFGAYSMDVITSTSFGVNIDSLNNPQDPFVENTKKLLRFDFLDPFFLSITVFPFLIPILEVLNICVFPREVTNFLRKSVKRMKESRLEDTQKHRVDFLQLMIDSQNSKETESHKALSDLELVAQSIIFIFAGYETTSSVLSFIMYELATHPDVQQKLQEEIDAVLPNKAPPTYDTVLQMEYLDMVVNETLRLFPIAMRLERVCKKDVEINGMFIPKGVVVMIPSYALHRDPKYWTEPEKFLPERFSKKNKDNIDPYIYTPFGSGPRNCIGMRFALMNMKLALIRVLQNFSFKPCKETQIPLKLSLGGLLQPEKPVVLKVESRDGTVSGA
Sequence of Cytochrome P450 2C19 (Homo sapiens) (P33261 whole entry, looked up): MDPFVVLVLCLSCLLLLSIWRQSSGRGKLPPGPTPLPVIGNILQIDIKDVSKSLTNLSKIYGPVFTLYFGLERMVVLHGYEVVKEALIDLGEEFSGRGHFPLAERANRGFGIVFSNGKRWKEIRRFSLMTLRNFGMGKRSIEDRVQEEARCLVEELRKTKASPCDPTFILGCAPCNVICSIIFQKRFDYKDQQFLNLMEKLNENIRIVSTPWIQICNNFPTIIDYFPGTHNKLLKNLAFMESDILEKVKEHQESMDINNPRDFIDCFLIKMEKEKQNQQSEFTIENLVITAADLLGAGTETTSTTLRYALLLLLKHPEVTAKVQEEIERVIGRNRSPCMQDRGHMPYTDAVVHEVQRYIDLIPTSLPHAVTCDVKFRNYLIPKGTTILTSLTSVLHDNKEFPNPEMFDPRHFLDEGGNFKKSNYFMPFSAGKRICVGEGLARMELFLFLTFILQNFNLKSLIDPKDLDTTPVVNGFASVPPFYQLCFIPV
Sequence of 3',5'-cyclic-AMP phosphodiesterase 4B (Homo sapiens) (Q07343 whole entry, looked up): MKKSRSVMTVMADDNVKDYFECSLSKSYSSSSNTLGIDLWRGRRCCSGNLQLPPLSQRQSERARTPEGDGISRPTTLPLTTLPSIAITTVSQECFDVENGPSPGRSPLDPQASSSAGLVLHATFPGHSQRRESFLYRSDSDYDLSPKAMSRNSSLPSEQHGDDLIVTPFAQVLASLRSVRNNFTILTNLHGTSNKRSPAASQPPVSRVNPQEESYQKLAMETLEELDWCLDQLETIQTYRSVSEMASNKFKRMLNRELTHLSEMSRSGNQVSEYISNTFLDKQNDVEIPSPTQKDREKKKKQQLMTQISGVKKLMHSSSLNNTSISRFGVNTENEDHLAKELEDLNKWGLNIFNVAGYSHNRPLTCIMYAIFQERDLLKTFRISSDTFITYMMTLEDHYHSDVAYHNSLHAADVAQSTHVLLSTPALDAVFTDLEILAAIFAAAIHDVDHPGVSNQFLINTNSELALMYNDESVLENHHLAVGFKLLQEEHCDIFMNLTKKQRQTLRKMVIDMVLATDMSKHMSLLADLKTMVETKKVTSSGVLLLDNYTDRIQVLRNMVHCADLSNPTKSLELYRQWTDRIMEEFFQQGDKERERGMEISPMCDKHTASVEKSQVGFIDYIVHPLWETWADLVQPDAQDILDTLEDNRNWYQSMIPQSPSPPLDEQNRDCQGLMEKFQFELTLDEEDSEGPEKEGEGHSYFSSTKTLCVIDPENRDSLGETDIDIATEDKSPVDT
Sequence of ATP-dependent 6-phosphofructokinase (Trypanosoma brucei brucei) (O15648 whole entry, looked up): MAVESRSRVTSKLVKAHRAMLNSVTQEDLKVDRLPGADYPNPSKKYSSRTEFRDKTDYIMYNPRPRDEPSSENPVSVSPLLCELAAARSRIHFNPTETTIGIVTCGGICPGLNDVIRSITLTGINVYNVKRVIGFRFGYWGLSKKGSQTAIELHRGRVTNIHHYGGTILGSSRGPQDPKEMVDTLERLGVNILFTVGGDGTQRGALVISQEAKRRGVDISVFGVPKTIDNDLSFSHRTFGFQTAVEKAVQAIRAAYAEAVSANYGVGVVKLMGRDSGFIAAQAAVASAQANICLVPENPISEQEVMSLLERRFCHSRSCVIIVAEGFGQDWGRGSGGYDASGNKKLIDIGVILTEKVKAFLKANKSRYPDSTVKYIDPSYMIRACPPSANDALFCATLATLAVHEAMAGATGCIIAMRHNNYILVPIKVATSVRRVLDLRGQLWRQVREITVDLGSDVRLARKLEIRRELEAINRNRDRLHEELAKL
Sequence of Cytochrome P450 1A2 (Homo sapiens) (P05177 whole entry, looked up): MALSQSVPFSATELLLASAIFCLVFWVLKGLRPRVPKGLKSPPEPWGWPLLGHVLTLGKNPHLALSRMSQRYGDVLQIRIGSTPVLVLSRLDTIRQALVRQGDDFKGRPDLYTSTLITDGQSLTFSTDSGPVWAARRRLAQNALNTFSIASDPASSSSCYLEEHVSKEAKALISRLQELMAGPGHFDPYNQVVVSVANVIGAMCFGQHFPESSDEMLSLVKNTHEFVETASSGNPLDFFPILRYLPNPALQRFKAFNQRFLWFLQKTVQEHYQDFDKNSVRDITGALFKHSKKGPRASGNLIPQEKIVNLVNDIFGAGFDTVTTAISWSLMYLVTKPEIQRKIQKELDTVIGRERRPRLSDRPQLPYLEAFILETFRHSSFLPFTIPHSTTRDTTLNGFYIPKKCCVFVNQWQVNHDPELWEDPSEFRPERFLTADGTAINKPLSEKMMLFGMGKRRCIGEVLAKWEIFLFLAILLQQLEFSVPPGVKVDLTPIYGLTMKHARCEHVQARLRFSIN
Sequence of Lysosomal acid glucosylceramidase (Homo sapiens) (P04062 whole entry, looked up): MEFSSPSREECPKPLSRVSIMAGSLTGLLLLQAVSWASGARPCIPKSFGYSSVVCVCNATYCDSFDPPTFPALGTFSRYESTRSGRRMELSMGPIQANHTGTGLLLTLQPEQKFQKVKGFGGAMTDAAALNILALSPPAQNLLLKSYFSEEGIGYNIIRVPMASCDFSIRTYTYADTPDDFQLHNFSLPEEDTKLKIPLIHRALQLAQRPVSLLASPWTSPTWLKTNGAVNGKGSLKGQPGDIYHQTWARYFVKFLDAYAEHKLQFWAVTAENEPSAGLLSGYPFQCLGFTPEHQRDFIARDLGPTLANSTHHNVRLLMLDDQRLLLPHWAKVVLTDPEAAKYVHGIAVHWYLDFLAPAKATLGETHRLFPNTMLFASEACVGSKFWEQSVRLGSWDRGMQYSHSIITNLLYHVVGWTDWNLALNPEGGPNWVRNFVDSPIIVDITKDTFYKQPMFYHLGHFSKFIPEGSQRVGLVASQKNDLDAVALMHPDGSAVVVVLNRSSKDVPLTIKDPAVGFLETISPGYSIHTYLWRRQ
Sequence of Cytochrome P450 2C9 (Homo sapiens) (P11712 whole entry, looked up): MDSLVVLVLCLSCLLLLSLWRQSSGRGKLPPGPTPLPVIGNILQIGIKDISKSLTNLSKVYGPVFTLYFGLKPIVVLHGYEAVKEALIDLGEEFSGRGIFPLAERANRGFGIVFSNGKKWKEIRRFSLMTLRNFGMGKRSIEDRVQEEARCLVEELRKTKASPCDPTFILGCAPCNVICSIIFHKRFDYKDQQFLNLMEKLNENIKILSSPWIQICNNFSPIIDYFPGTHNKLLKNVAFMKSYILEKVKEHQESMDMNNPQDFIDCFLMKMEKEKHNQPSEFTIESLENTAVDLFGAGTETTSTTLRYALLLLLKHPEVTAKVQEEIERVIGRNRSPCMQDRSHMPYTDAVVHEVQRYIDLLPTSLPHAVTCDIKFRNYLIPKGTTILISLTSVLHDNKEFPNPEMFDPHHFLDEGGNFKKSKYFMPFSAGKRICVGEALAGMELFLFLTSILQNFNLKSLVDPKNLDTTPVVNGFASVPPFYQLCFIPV

N/N=C1/CC(=O)NC(=O)N1
inactive: Potency [1] > 11.4 µM | activity change, negative = inhibition [2] 2.16% | activity, negative = inhibition [4] -13% | Potency [5] > 46 µM | Potency [6] > 9.22 µM | Potency [7] | Potency [8]
active: Potency [3] 0.631 µM

O=C1C=CC(=Nc2cccc3c(N=C4C=CC(=O)O4)cccc23)O1
inactive: Potency [1] > 11.4 µM | activity change, negative = inhibition [2] 5.25% | Potency [3] | activity, negative = inhibition [4] -22.4% | Potency [5] > 46 µM | Potency [6] > 9.22 µM | Potency [7] | Potency [8]

CC(C)(N)CO[C@H]1C[C@H]2CC[C@@]1(C)C2(C)C
inactive: Potency [1] > 11.4 µM | activity change, negative = inhibition [2] 4.93% | Potency [3] | activity change, negative = inhibition [9] 3.38% | Potency [5] > 46 µM | Potency [7] | Potency [8]

O=c1c2ccccc2sc2c(CO)ccc(NCCN3CCCCC3)c12
active: Potency [3] 1.58 µM | Potency [11] 1.26 µM
inactive: Potency [1] > 11.4 µM | activity change, negative = inhibition [2] -1.51% | activity change, negative = inhibition [9] 27.4% | Potency [5] > 46 µM | Potency [7] | Potency [8] | Potency [10]

CC1(C)[C@@H]2CC[C@]1(C)[C@@H](OC(=O)CSC#N)C2
inactive: Potency [1] > 11.4 µM | activity change, negative = inhibition [2] -4% | activity change, negative = inhibition [3] -18.3% [at 2.29 µM] | activity change, negative = inhibition [9] 18.3% | Potency [7] | Potency [8] | outcome [12] | activity, negative = inhibition ([13]; parasite line A) -6.1% | activity, negative = inhibition ([13]; parasite line B) -5.42% | Potency (AS120) | Potency (CP203) | Potency (DFO2036) | Potency (W2)

COc1cccc2c1C(=O)c1c(O)c3c(c(O)c1C2=O)C[C@](O)(C(=O)CO)C[C@@H]3O[C@H]1C[C@H](N)[C@@H](O)[C@H](C)O1
inactive: Potency [1] > 11.4 µM | activity change, negative = inhibition [2] 13.6% | Potency [3] | activity, negative = inhibition [4] 15.8% | Potency [5] > 46 µM | Potency [6] > 9.22 µM | Potency [7] | Potency [8] | Potency [14] | Potency [11] | Potency [15] | outcome [12] | activity, negative = inhibition ([13]; parasite line A) 6.65% | activity, negative = inhibition ([13]; parasite line B) 5.26% | Potency (AS120) | Potency (CP203) | Potency (DFO2036) | Potency (W2)

COCCn1c(=O)c(-c2ccccc2)nc2cnc(Nc3ccccc3)nc21
active: Potency [3] 5.01 µM
inactive: Potency [1] > 11.4 µM | activity change, negative = inhibition [2] -24.1% | activity change, negative = inhibition [9] 10.4% | Potency [5] > 9.22 µM | Potency [6] > 46 µM | Potency [7] | Potency [10]

CC1=c2c(oc3cc(O)c(Nc4c(C)cc(O)cc4O)c(C)c23)=CC(=O)C1=Nc1c(C)cc(O)cc1O
active: Potency [3] 3.16 µM | Potency [14] 3.16 µM | Potency [15] 3.16 µM
inactive: Potency [1] > 11.4 µM | activity change, negative = inhibition [2] -6.5% | activity change, negative = inhibition [9] -22.3% | Potency [5] > 46 µM | Potency [6] > 9.22 µM | Potency [8]

OCCN(CCO)c1ncnc2nc[nH]c12
inactive: Potency [1] > 11.4 µM | activity change, negative = inhibition [2] -2.15% | Potency [3] | activity, negative = inhibition [4] -0.624% | Potency [5] > 46 µM | Potency [6] > 9.22 µM | Potency [7] | Potency [8]

O=[N+]([O-])c1ccc(CSCc2ccc(Cl)cc2)cc1
inactive: Potency [1] > 11.4 µM | activity change, negative = inhibition [2] -19.3% | activity, negative = inhibition [4] 11.6% | Potency [5] > 46 µM | Potency [6] > 9.22 µM | Potency [7] | Potency [8]
active: Potency [3] 3.98 µM

COc1ccc(-n2c(=O)c(C)nc3cnc(Nc4cccc(OC)c4)nc32)cc1
inactive: Potency [1] > 11.4 µM | activity change, negative = inhibition [2] -25.7% | activity change, negative = inhibition [9] 10.5% | Potency [5] > 9.22 µM | Potency [6] > 46 µM | Potency [7] | Potency [10]
active: Potency [3] 15.8 µM

CC(C)(C)NC[C@@H](O)c1ccc(O)c(CO)n1
inactive: Potency [1] > 11.4 µM | activity change, negative = inhibition [2] -2.07% | activity change, negative = inhibition [3] 10.1% [at 2.29 µM] | activity, negative = inhibition [4] 19.4% | Potency [5] > 46 µM | Potency [6] > 9.22 µM | Potency [7] | Potency [8] | outcome [12] | activity, negative = inhibition ([13]; parasite line A) 8.88% | activity, negative = inhibition ([13]; parasite line B) 0.372% | Potency (AS120) | Potency (CP203) | Potency (DFO2036) | Potency (W2)

CC(C)NC[C@@H](O)c1ccc(O)c2ncccc12
inactive: Potency [1] > 11.4 µM | activity change, negative = inhibition [2] -5.62% | activity change, negative = inhibition [3] -12.1% [at 2.29 µM] | activity change, negative = inhibition [9] 14% | Potency [5] > 46 µM | Potency [6] > 9.22 µM | Potency [7] | Potency [8] | Potency [15]

CN(C)CCCN1CCC2(CCC(C(C)(C)C)CC2)CC1
inactive: Potency [1] > 11.4 µM | activity change, negative = inhibition [2] -6.54% | Potency [3] | activity, negative = inhibition [4] 8.08% | Potency [5] > 46 µM | Potency [6] > 9.22 µM | Potency [7]
